The record followed here is PubChem BioAssay (Tox21).

Results filed as inconclusive are left out. Active and inactive are the calls of the source. Unless noted, calls follow the shape of the full dose curve.

One test can be described thus: qHTS assay to identify small molecule antagonists of the retinoid-related orphan receptor gamma (ROR-gamma) signaling pathway - cell viability counter screen (AID 1159520; active = well fitted cell-killing curve with a large enough effect in the repeat runs; also: % is scaled to controls: 0 for no effect and ±100 for the full control effect; nearly all actives have a fitted effect of over 50% in size). The conditions noted are these: Tet-on RORgamma CHO cells viability, ATP luminescence, 16 h; series mostly up to 92.4 µM; activity, negative = cytotoxicity: at the top concentration. Put shortly:
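Cytotoxicity was read from cellular ATP (CellTiter-Glo luminescence) after 16 hr at 37 C with 1 uM doxycycline induction. The inducer was added 2 hr after compound transfer to Tet-on ROR gamma CHO cells.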
On the technique in general: qHTS replaces the single test concentration by a dilution series.
Take `O=[N+]([O-])c1cccc(S(=O)(=O)NCCNS(=O)(=O)c2cccc([N+](=O)[O-])c2)c1`: the “activity, negative = cytotoxicity” value was -4.61% [at 42.5 µM] (inactive).
The same measure, in the same setting: in the case of `CCCCC(CC)COC(=O)COc1ccc(Cl)cc1C` (stereo not drawn) it was 1.37% (inactive).
Same read-out and setting: in the case of `CN1CCN(c2c(F)cc3c(=O)c(C(=O)O)cn4c3c2OCN4C)CC1` it was 0.283% [at 19 µM] (inactive).
On the same count and under the same terms, the figure for `O=C1NCCN1` is 11.2% (inactive); for `C=CC(C)(O)CCCC(C)CCCC(C)CCCC(C)C` (stereo not drawn) it is 1.22% (inactive).
Turning to `COc1cc2c(N3CCN(C(=O)Nc4ccc(OC(C)C)cc4)CC3)ncnc2cc1OCCCN1CCCCC1`, the “activity, negative = cytotoxicity” value is -11.5% [at 42.5 µM] (inactive).
Same read-out and setting: the figure for `OC(CCCN1CCCCC1)(c1ccccc1)c1ccccc1` is 9.98% [at 42.5 µM] (inactive); for `Nc1c(I)cc(I)c(C(=O)N(CCC(=O)O)c2ccccc2)c1I` it is -1.75% [at 42.5 µM] (inactive).
In the case of `Nc1nccs1`, the “activity, negative = cytotoxicity” value was -6.39% (inactive).
In the case of `O=C(O)c1snc(Cl)c1Cl`, the “activity, negative = cytotoxicity” value is -6.36% (inactive).
On the same count and under the same terms, in the case of `CCC1(C)CC(=O)NC1=O` (stereo not drawn) it was 1.3% [at 42.5 µM] (inactive).
Still for that read-out and setting: in the case of `C/C(=N/NC(=O)c1ccncc1)C(=O)O` it was 4% [at 42.5 µM] (inactive); in that of `CCn1nc(C)c2c1C(=O)NCC(c1ccc(O)cc1)=N2`, 3.45% (inactive); in that of `Cc1ccccc1N1C(=O)c2cc(S(N)(=O)=O)c(Cl)cc2NC1C` (stereo not drawn), 1.39% [at 42.5 µM] (inactive).
Take `O=S(=O)(c1ccccc1)c1ccc(Cl)cc1`: the “activity, negative = cytotoxicity” value was -6.13% (inactive).
For `Nc1nc(Cl)nc2c1ncn2[C@@H]1O[C@H](CO)[C@@H](O)[C@@H]1F`, the “activity, negative = cytotoxicity” value is -5.69% [at 42.5 µM] (inactive).
Consider `CC(C)C(=O)O`, for which the “activity, negative = cytotoxicity” value is 3.73% (inactive).
As for `CCOC(=O)C(C)Oc1ccc(Oc2nc3ccc(Cl)cc3o2)cc1` (stereo not drawn), the “activity, negative = cytotoxicity” value is 1.21% (inactive).
Same read-out and setting: the figure for `Oc1cc(O)c(Cl)cc1Cl` is 4.04% (inactive); for `C[C@@H]1C[C@H]2[C@@H]3CCC4=CC(=O)C=C[C@]4(C)[C@@]3(F)[C@@H](O)C[C@]2(C)[C@H]1C(=O)CO` it is -0.376% [at 42.5 µM] (inactive).
With `O=S1OCCO1`, the “activity, negative = cytotoxicity” value is 5.18% (inactive).
With `CC(=O)Nc1ccccc1C`, the “activity, negative = cytotoxicity” value is 0.642% (inactive).
Turning to `Nc1ccc(S(=O)(=O)O)c(N)c1`, the “activity, negative = cytotoxicity” value is -9.84% (inactive).
Take `CCCCN(CCCC)CCCOC(=O)c1ccc(N)cc1`: the “activity, negative = cytotoxicity” value is 3.42% [at 42.5 µM] (inactive).
Same read-out and setting: in the case of `C=CC(C)=CCC=C(C)C` it was 0.618% (inactive); in that of `CCC(C)=O`, 14.8% (inactive).
Take `COC(=O)[C@@H]1CC2=CC(=O)CC[C@]2(C)[C@@]23O[C@@H]2C[C@@]2(C)[C@@H](CC[C@@]24CCC(=O)O4)[C@H]13`: the “activity, negative = cytotoxicity” value was 0.82% [at 42.5 µM] (inactive).
On to `NC(=O)Nc1ccc(Cl)cc1`, for which the “activity, negative = cytotoxicity” value was 2.88% (inactive).
Still for that read-out and setting: the figure for `Cc1ccc(S(=O)(=O)NC2CCCCC2)cc1` is -11.6% (inactive); for `CO[Si](C)(OC)OC` it is 4.67% (inactive); for `CCCCOC(=O)CCS` it is 0.711% (inactive).
Still for that read-out and setting: in the case of `CCOc1cc(N)c(Cl)cc1C(=O)NCC1CN(Cc2ccc(F)cc2)CCO1` (stereo not drawn) it was -8.75% [at 42.5 µM] (inactive); in that of `CN1CCCN=C1/C=C/c1cccs1`, 0.318% [at 42.5 µM] (inactive).
`CCCCCCCCCOC(C)=O`: the “activity, negative = cytotoxicity” value is -3.53% (inactive).
As to `Cn1c(=O)c2c(ncn2CC(=O)O)n(C)c1=O`, the “activity, negative = cytotoxicity” value was 0.0652% [at 42.5 µM] (inactive).
The same measure, in the same setting: in the case of `N#C[C@@H]1C[C@@H]2C[C@@H]2N1C(=O)[C@@H](N)C12CC3CC(CC(O)(C3)C1)C2` it was -0.358% [at 42.5 µM] (inactive).
On the same count and under the same terms, in the case of `O=C(O)c1ccc(CO)o1` it was 5.63% (inactive); in that of `CN1Cc2cc(C(=O)N3CCC(C4CCNCC4)CC3)ccc2N[C@@H](CC(=O)O)C1=O`, -0.139% [at 42.5 µM] (inactive); in that of `CC1(C)C2=CCCC(C)(C)[C@]23CC[C@H]1C3`, -11% (inactive).

The next test is described as follows: qHTS assay to identify small molecule agonists of the AP-1 signaling pathway - cell viability counter screen (AID 1159525). Also: nearly all actives have a fitted effect of over 55% in size. Particulars: ME-180 (cervical carcinoma) AP-1-bla cells viability, ATP luminescence, 5 h; series mostly up to 76.8 µM; viability change, negative = cytotoxic: at the top concentration. Put shortly: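 Luminescent ATP readout (Cell Titer Glo, 30 min RT), normalised to DMSO and tetra n-octyl ammonium bromide controls. Cells were ME-180 AP-1-bla in 0.5% dialyzed FBS Opti-MEM, with a 5 h, 37 °C compound exposure.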
Consider `O=[N+]([O-])c1cccc(S(=O)(=O)NCCNS(=O)(=O)c2cccc([N+](=O)[O-])c2)c1`, for which the “viability change, negative = cytotoxic” value is 0.865% [at 35.3 µM] (inactive).
The same measure, in the same setting: the figure for `CCCCC(CC)COC(=O)COc1ccc(Cl)cc1C` (stereo not drawn) is 0.275% (inactive).
The same measure, in the same setting: the figure for `CN1CCN(c2c(F)cc3c(=O)c(C(=O)O)cn4c3c2OCN4C)CC1` is 12.5% [at 15.8 µM] (inactive); for `O=C1NCCN1` it is 0.573% (inactive); for `C=CC(C)(O)CCCC(C)CCCC(C)CCCC(C)C` (stereo not drawn) it is 3.15% (inactive).
On the same count and under the same terms, the figure for `COc1cc2c(N3CCN(C(=O)Nc4ccc(OC(C)C)cc4)CC3)ncnc2cc1OCCCN1CCCCC1` is 2.13% [at 35.3 µM] (inactive); for `OC(CCCN1CCCCC1)(c1ccccc1)c1ccccc1` it is 1.52% [at 35.3 µM] (inactive).
Turning to `Nc1c(I)cc(I)c(C(=O)N(CCC(=O)O)c2ccccc2)c1I`, the “viability change, negative = cytotoxic” value is -0.258% [at 35.3 µM] (inactive).
Turning to `Nc1nccs1`, the “viability change, negative = cytotoxic” value is 3.72% (inactive).
The same measure, in the same setting: the figure for `O=C(O)c1snc(Cl)c1Cl` is -2.99% (inactive); for `CCC1(C)CC(=O)NC1=O` (stereo not drawn) it is 3.39% [at 35.3 µM] (inactive).
The same measure, in the same setting: the figure for `C/C(=N/NC(=O)c1ccncc1)C(=O)O` is 0.901% [at 35.3 µM] (inactive).
With `CCn1nc(C)c2c1C(=O)NCC(c1ccc(O)cc1)=N2`, the “viability change, negative = cytotoxic” value is -2.21% (inactive).
In the case of `Cc1ccccc1N1C(=O)c2cc(S(N)(=O)=O)c(Cl)cc2NC1C` (stereo not drawn), the “viability change, negative = cytotoxic” value is -10% [at 35.3 µM] (inactive).
In the case of `O=S(=O)(c1ccccc1)c1ccc(Cl)cc1`, the “viability change, negative = cytotoxic” value is 0.376% (inactive).
On to `Nc1nc(Cl)nc2c1ncn2[C@@H]1O[C@H](CO)[C@@H](O)[C@@H]1F`, for which the “viability change, negative = cytotoxic” value was 8.93% [at 35.3 µM] (inactive).
On the same count and under the same terms, the figure for `CC(C)C(=O)O` is -2.12% (inactive).
In the case of `CCOC(=O)C(C)Oc1ccc(Oc2nc3ccc(Cl)cc3o2)cc1` (stereo not drawn), the “viability change, negative = cytotoxic” value is 0.27% (inactive).
The same measure, in the same setting: the figure for `Oc1cc(O)c(Cl)cc1Cl` is 0.292% (inactive).
`C[C@@H]1C[C@H]2[C@@H]3CCC4=CC(=O)C=C[C@]4(C)[C@@]3(F)[C@@H](O)C[C@]2(C)[C@H]1C(=O)CO`: the “viability change, negative = cytotoxic” value is -0.766% [at 35.3 µM] (inactive).
The same measure, in the same setting: in the case of `O=S1OCCO1` it was 1.67% (inactive); in that of `CC(=O)Nc1ccccc1C`, 0.625% (inactive).
The same measure, in the same setting: the figure for `Nc1ccc(S(=O)(=O)O)c(N)c1` is 4.53% (inactive).
Regarding `CCCCN(CCCC)CCCOC(=O)c1ccc(N)cc1`, the “viability change, negative = cytotoxic” value was 9.13% [at 35.3 µM] (inactive).
Consider `C=CC(C)=CCC=C(C)C`, for which the “viability change, negative = cytotoxic” value is -1.88% (inactive).
Turning to `CCC(C)=O`, the “viability change, negative = cytotoxic” value is 2.32% (inactive).
For the compound `COC(=O)[C@@H]1CC2=CC(=O)CC[C@]2(C)[C@@]23O[C@@H]2C[C@@]2(C)[C@@H](CC[C@@]24CCC(=O)O4)[C@H]13`, the “viability change, negative = cytotoxic” value is 8.18% [at 35.3 µM] (inactive).
In the case of `NC(=O)Nc1ccc(Cl)cc1`, the “viability change, negative = cytotoxic” value is 1.58% (inactive).
Same read-out and setting: in the case of `Cc1ccc(S(=O)(=O)NC2CCCCC2)cc1` it was 2.1% (inactive); in that of `CO[Si](C)(OC)OC`, -8.85% (inactive).
`CCCCOC(=O)CCS`: the “viability change, negative = cytotoxic” value was 0.664% (inactive).
Regarding `CCOc1cc(N)c(Cl)cc1C(=O)NCC1CN(Cc2ccc(F)cc2)CCO1` (stereo not drawn), the “viability change, negative = cytotoxic” value was -15.6% [at 35.3 µM] (inactive).
On to `CN1CCCN=C1/C=C/c1cccs1`, for which the “viability change, negative = cytotoxic” value was 0.931% [at 35.3 µM] (inactive).
As to `CCCCCCCCCOC(C)=O`, the “viability change, negative = cytotoxic” value is 0.129% (inactive).
Consider `Cn1c(=O)c2c(ncn2CC(=O)O)n(C)c1=O`, for which the “viability change, negative = cytotoxic” value was 2.9% [at 35.3 µM] (inactive).
In the case of `N#C[C@@H]1C[C@@H]2C[C@@H]2N1C(=O)[C@@H](N)C12CC3CC(CC(O)(C3)C1)C2`, the “viability change, negative = cytotoxic” value was -2.17% [at 35.3 µM] (inactive).
Take `O=C(O)c1ccc(CO)o1`: the “viability change, negative = cytotoxic” value is 2.78% (inactive).
For the compound `CN1Cc2cc(C(=O)N3CCC(C4CCNCC4)CC3)ccc2N[C@@H](CC(=O)O)C1=O`, the “viability change, negative = cytotoxic” value is 1.2% [at 35.3 µM] (inactive).
On the same count and under the same terms, the figure for `CC1(C)C2=CCCC(C)(C)[C@]23CC[C@H]1C3` is 4.42% (inactive).
